mIDH1 inhibitor: human IDH1 R132H inhibition. O75874. IDH1-R132H enzyme, NADPH consumption, diaphorase/resazurin fluorescence. Potency, µM (doses to about 76.6 µM), inactives show at the highest dose activity change, negative = inhibition, most hits filed as inhibitors. 390,000 tested, 0.093% active. AID 602179; also: nearly all actives have a fitted effect of over 65% in size
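IDH1-R132H (0.5 ug/mL dispensed) in pH 7.5 Tris buffer was preincubated 30 min with compound, then given a substrate mix of 0.016 mM NADPH and 2 mM alpha-KG for 80 min at room temperature; remaining NADPH was read by diaphorase/resazurin fluorescence.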
TrxR1 substrate: substrates of rat thioredoxin reductase 1 | O89049 | purified TrxR1 substrate turnover, NADPH consumption readout | Potency, µM (highest dose often 114 µM), for inactives: top-dose activity change, negative = substrate turnover | 390,000 tested, 0.01% active | AID 588456; also: nearly all actives have a fitted effect of over 50% in size
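Rat TrxR1, dispensed at 90 nM, was prereduced with 400 uM NADPH (final) for 5 min at ~22 deg C, then incubated with compound 15 min before 400 uM selenite. A first-read NADPH fluorescence drop versus no-compound background flagged substrates.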
TrxR1 inh: blocks rat thioredoxin reductase 1; Potency, µM (doses to about 114 µM), inactives show at the top dose activity change, negative = inhibition, usual class: inhibitors; recombinant rTrxR1, NADPH fluorescence consumption, selenite substrate; AID 588453; 390,000 tested, 1% active; also: nearly all actives have a fitted effect of over 65% in size
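Rat TrxR1 (90 nM in the dispensed reagent) was pre-reduced with 400 uM NADPH for 5 min at room temperature, then incubated with compound for 15 min. After 400 uM selenite was added, NADPH fluorescence (Ex 340/Em 450 nm) was followed for 8 min.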
PLK1 PBD inh: blocks phosphopeptide binding to human PLK1 polo-box domain. P53350. Plk1 PBD binding of FITC phosphopeptide, fluorescence polarization. Potency, µM, without a hit: max response, negative = inhibition, usual class: inhibitors. 360,000 tested, 2.8% active; also: series mostly up to about 57 µM; nearly all actives have a fitted effect of over 65% in size
Target sequence (P53350 whole entry, looked up, the tested form may be a part): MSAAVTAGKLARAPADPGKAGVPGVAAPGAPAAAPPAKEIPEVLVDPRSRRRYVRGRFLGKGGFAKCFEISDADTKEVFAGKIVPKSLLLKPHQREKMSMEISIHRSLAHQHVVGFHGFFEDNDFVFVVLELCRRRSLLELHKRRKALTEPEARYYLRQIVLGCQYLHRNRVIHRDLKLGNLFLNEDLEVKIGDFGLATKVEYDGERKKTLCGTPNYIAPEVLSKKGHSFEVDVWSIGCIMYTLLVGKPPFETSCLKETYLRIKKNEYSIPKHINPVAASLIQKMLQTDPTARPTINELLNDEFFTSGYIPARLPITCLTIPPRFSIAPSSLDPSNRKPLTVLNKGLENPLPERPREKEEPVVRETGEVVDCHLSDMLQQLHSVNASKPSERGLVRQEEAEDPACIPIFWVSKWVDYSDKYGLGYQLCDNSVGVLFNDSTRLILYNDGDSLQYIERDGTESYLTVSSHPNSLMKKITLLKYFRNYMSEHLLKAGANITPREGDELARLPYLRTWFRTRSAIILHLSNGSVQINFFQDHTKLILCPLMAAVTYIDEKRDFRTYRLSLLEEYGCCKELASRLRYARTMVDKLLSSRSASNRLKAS
Sfp inh: Sfp phosphopantetheinyl transferase inhibition | Biochemical Sfp PPTase activity, qHTS | Potency, µM, inactives show largest response in the series, negative = inhibition, hits mostly inhibitors | 310,000 tested, 3.5% active | AID 1490;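 also: the enzyme is Sfp with the accession as filed and its product quenches rhodamine fluorescence; 0% = enzyme reaction without inhibitor and -100% = no enzyme wells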
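Step 1, compound plus 15 nM Sfp-PPTase, 15 min, room temperature. Step 2, add rhodamine-CoA (5 uM) and BHQ-2-YbbR (12.5 uM). Step 3, read 525/598 nm fluorescence at 0 and 30 min.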
VDR inhibitor: vitamin D3 receptor (human) inhibition; P11473; Potency, µM, inactives show max response, negative = inhibition, usual class: inhibitors; AID 504847; 400,000 tested, 0.93% active; VDR-SRC2-3 peptide fluorescence polarization, 2 h
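Compounds are added to VDR with labelled SRC2-3 coactivator peptide and held 2 h at room temperature. Inhibition of the VDR–peptide interaction is then read as a change in fluorescence polarization.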
Numbers without * were called inactive; ? = inconclusive; . = no result given; ! = repeats disagree; [ ] = another dose, or the depositor's remark. Most compounds without a hit are left out; they make up all but 5.2% or so of the library. Calls follow the shape of the dose curve; as a rule, active = well fitted curve in the direction sought with a large enough effect; inconclusive = small, poorly fitted or top-dose-only effect, or another doubt; inactive = no such curve, though single readings can be large; an effect the other way counts as inactive or inconclusive. Unless noted, % is scaled to controls: 0 for no effect and ±100 for the full control effect; potency is read from the fitted curve at half-maximal effect.

SMILES	mIDH1 inhibitor	TrxR1 substrate	TrxR1 inh	PLK1 PBD inh	Sfp inh	VDR inhibitor
CCC1(CC)CCNC1=O	.	.	.	.	-3.0%	11.6%
ClCC1C(CCl)C2(Cl)C(Cl)=C(Cl)C1(Cl)C2(Cl)Cl (stereo not given)	.	.	.	.	-14.8%	4.3%
O=c1[nH]c(=O)n(-c2ccccc2)c(O)c1/C=C1/C(c2ccccc2)=Nc2ccccc21	-1.3%	-10.1%	-45.5%	10.6µM*	-9.1%	?
CCOC(=O)N1CC(C)N(/[N+]([O-])=N/Oc2ccc([N+](=O)[O-])cc2[N+](=O)[O-])CC1C (stereo not given)	.	-5.7%	11.2µM*	.	-6.6%	?
COc1ccc(C(=O)N2CCC3(CC2)OCCO3)cc1	-8.2%	2.6%	4.3%	-3.7%	5.4%	4.8%
CCC(C)n1c(O)c(C(c2ccccn2)c2c(O)n(C(C)CC)c(=S)[nH]c2=O)c(=O)[nH]c1=S (stereo not given)	0.2%	1.3%	-15.9%	?	50.1µM*	-11.7%
CC1CC[C@@]2(OC1)OC1C(O)C3C4CC[C@H]5CC(O[C@@H]6O[C@@H](CO)[C@H](OC7OC(CO)C(O)C(OC8OCC(O)C(O)[C@H]8O)[C@@H]7O[C@@H]7OC(CO)[C@H](O)[C@@H](O[C@@H]8OC(CO)C(O)C(O)C8O)C7O)C(O)C6O)C(O)C[C@]5(C)C4CC[C@]3(C)C1C2C (stereo not given in full)	.	.	.	.	2.2%	4.4%
CC(C)[C@@H]1CN[C@H](C(=O)O)[C@@H]1CC(=O)O	.	.	.	.	-38.3%	-5.9%
O=c1[nH]c(=O)n(-c2cccc(F)c2)c(O)c1/C=C1\C=Nc2ccccc21	-2.3%	-6.4%	-15.6%	?	-10.2%	5.2%
Cc1cccc(N2C(=O)NC(=O)/C(=C/c3ccc(N4CCOCC4)cc3)C2=O)c1	-3.9%	-8.4%	?	11.9µM*	50.1µM*	-13.3%
N[C@@H](Cn1oc(=O)[nH]c1=O)C(=O)O	0.9%	15.3%[57.1 µM]	22.3%[57.1 µM]	-1.0%	44.7µM*	-5.6%
Cc1ccc(-c2n[nH]c(=S)n2-c2ccccc2)cc1	2.6%	-5.8%[57.1 µM]	?	-17.5%	79.4µM*	6.4%
CC(=NCc1ccco1)c1c(O)n(-c2ccccc2C)c(=O)[nH]c1=O	4.8%	0.9%[57.1 µM]	?	-10.7%	5.5%	-3.9%
COc1ccc2c(c1)CCC1C2CC[C@@]2(C)C1CC[C@@H]2NCCCCCCN1C(=O)C=CC1=O (stereo not given in full)	.	7.9%[57.1 µM]	?	.	.	-1.9%
Cc1cccc(N2C(=O)NC(=O)/C(=C/c3ccc(-c4ccc(C(=O)O)c(Cl)c4)o3)C2=O)c1	.	.	.	.	44.7µM*	.
CCS(=O)(=O)Nc1ccc(C2=NN(C(=O)c3ccco3)C(c3ccc(Cl)o3)C2)cc1 (stereo not given)	4.6%	19.4%	24.2%	-13.3%	.	?
CCC1(C)CC(C(N)=S)CCO1 (stereo not given)	2.8%	-21.6%[57.1 µM]	-11.3%[57.1 µM]	2.12µM*	4.47µM*	20µM*
COC(=O)C1=Nc2ccccc2/C1=C\c1c(O)n(-c2ccc(OC)cc2)c(=O)[nH]c1=O	4.2%	5.9%	?	3.36µM*	50.1µM*	?
S=C(c1ccc(Cl)cc1)N1CCOCC1	1.8%	4.4%	15.1%	28.2µM*	39.8µM*	?
COc1ccc(OCC#CCN2CCNCC2)cc1	0.2%	-9.7%	-30.1%	-10.2%	?	-0.9%
Cn1cccc1/C=C1\C(=O)NC(=O)N(CCC2=CCCCC2)C1=O	-5.4%	-11.2%	-16.8%	-12.3%	3.3%	-0.1%
C=C1C(=O)O[C@@H]2C[C@@H](C)[C@@H]3C=CC(=O)[C@@]3(C)[C@@H](O)[C@H]12	16.9%	1.7%	?	-20.8%	79.4µM*	?
O=c1c2ccccc2nc2n1CCS2(=O)=O	6.5%	-3.9%	?	-27.7%	-0.2%	-6.3%
CCOC(=O)[C@]12Cc3ccccc3[C@H]1N(CCC(=O)OC)C(=O)c1ccccc12	.	.	.	9.47µM*	.	.
CCOc1ccc(N2C(=O)NC(=O)/C(=C\c3ccc(N4CCOCC4)cc3C)C2=O)cc1	0.0%	2.9%	?	6.7µM*	39.8µM*	?
SMILES	mIDH1 inhibitor	TrxR1 substrate	TrxR1 inh	PLK1 PBD inh	Sfp inh	VDR inhibitor
COC(=O)c1nc(-c2ccc3c(n2)C(=O)C(N)=C(OC)C3=O)c(N)c(-c2ccc(OC)c(OC)c2O)c1C	4.3%	-6.2%	5.6%	-6.3%	15.8µM*	10µM*
C=C/C(=C/C(=O)C[C@H](C)C[C@@H](C)CC[C@H](O)[C@H](C)C(=O)C[C@@H](O)[C@H](C)[C@@H](C)OC(=O)C[C@@H](O)C1=C(C)C(=O)OC1=O)CC	.	.	.	.	-9.4%	?
CC1Cc2c(cnc3c2CN(C)CC3)CO1 (stereo not given)	.	.	.	.	-24.3%	.
CCC(=NCc1cc(OC)cc(OC)c1)c1c(O)n(C)c(=O)n(C)c1=O	5.3%	-3.3%[57.1 µM]	5.8%	-3.3%	50.1µM*	0.6%
CCCCn1c(O)c(C=NCc2ccc3c(c2)OCO3)c(=O)[nH]c1=O	4.4%	0.9%[57.1 µM]	4.5%[57.1 µM]	-1.2%	50.1µM*	0.0%
OCC(Br)(Br)Br	.	.	.	.	6.7%	3.7%
Cc1cc(C=C2C(=O)N(C)C(=S)N(C)C2=O)c(C)n1-c1ccncc1	3.3%	2.5%	?	?	39.8µM*	?
OC[C@@H]1CCCN2CCCC[C@@H]12	.	.	.	.	2.3%	.
CN1C(=O)C(=Cc2ccc(OCC(=O)Nc3ccccc3)cc2)C(=O)N(C)C1=O	-10.0%	-10.6%	?	7.52µM*	50.1µM*	?
NC(N)=S	31.3%	5.6%	1.7%	-8.4%	.	3.6%
N[C@@H](Cc1cc(I)c(O)c(I)c1)C(=O)O	3.7%	-3.3%	12.6µM*	-14.3%	?	?
COC(=O)Cn1cc(C=C2C(=O)NC(=O)NC2=O)c2ccccc21	8.0%	-2.3%	?	?	?	-2.9%
Cc1c(C(=O)N2CCC3(CC2)OCCO3)oc2ccc(S(=O)(=O)N3CCOCC3)cc12	8.2%	3.6%	20.2%	-10.3%	8.9%	-2.4%
O=C1NC(=O)C(=Cc2ccc(Oc3ccc([N+](=O)[O-])cc3)cc2)C(=O)N1	0.1%	-14.9%	?	2.99µM*	20µM*	31.6µM*
COc1ccc(N2C(=O)NC(=O)/C(=C/c3ccc(N4CCOCC4)cc3)C2=O)cc1	.	.	.	.	50.1µM*	.
Cn1cc(C(=O)NCc2ccccc2)c2ccccc21	-4.6%	-2.7%	-1.9%	0.6%	14.9%	12.9%
NS(=O)(=O)c1ccc(CNC(=O)COc2ccc3c4c(c(=O)oc3c2)CCCC4)cc1	-3.7%	17.2%	13.2%	23.8µM*	-6.5%	-23.3%
COc1c(C=C2C(=O)NC(=O)NC2=O)c(CCN(C)C(=O)c2ccccc2)cc2c1OCO2	19.3%	-0.6%	17.8µM*	26.7µM*	-7.0%	?
N[C@@H](CCCCP(=O)(O)O)C(=O)O	.	.	.	.	-6.9%	2.2%

High-throughput results: PubChem BioAssay, National Center for Advancing Translational Sciences (NCATS)
